# Out of some 13,000 compounds screened, about 3,200 (25%) showed an effect of 50% or more. Some of the results follow.
# Test system: P. falciparum stage V gametocytes
# Design: BacTiter-Glo ATP luminescence viability of purified stage V gametocytes in 384-well plates, per cent inhibition versus DMSO
# Conditions: 48 h, 5 µM; inhibitor
row,SMILES,% Inhibition [%]
1,CS(=O)(=O)N(CC(O)Cn1c2ccc(Cl)cc2c2cc(Cl)ccc21)c1ccccc1 (stereo not shown) [TCMDC-124039],35.36
2,COc1ccc2nccc([C@@H](O)CN3CCC(NC(=O)c4cc5cccnc5[nH]4)CC3)c2c1 [TCMDC-140768],6.193
3,CCCCCN(C(=O)Nc1cc(C(F)(F)F)cc(C(F)(F)F)c1)C(C)c1nc2ccccc2c(=O)n1CC (stereo not shown) [TCMDC-124043],-29.97
4,C=C[C@H]1CN2CC[C@H]1C[C@@H]2[C@@H](O)c1ccnc2ccccc12 [TCMDC-123933],7.627
5,COc1c(C2CCN(CCCCNC(=O)c3ccc(-c4ccc(Cl)cc4)cn3)CC2)ccc2c1CCCC2 [TCMDC-134687],70.09
6,CCn1ncc2c(N3CCCC3=O)cc(C(=O)N[C@@H](Cc3ccccc3)[C@H](O)CNC(C)(C)c3cccc(C(F)(F)F)c3)cc21 [TCMDC-135064],21.85
7,COc1ccc2ncc(F)c([C@@H](O)CN3CCC(NCc4ccc5c(c4)NCCS5)CC3)c2n1 [TCMDC-135765],82.34
8,Cc1cc(Nc2cccc(C#N)c2)nc(Nc2ccccc2C)n1 [TCMDC-133471],-8.734
9,Cc1ccc(N2C(N)=NC(N)=NC2(C)C)cc1 [TCMDC-131578],18.97
10,O=C(O)C(F)(F)F.c1ccc(-c2ccc(CNCc3ccc(-c4cccc(-c5nc6ccccc6[nH]5)c4)cc3)s2)nc1 [TCMDC-132571],17.42
11,Cc1nc(-c2cccc(Nc3nccc(NCC(O)c4cccc(C(F)(F)F)c4)n3)c2)cs1 (stereo not shown) [TCMDC-136581],-55.32
12,O=C(/C=C/c1ccc(Cl)c(Cl)c1)NCCCCCN1CCC(CCCNC(=O)Nc2ccc(C(F)(F)F)cc2)CC1 [TCMDC-139514],102.3
13,CC(=O)Nc1ccc(CN2CCC(NC(=O)c3cc(-c4ccc(N(C)C)cc4)cs3)C2)cc1 (stereo not shown) [TCMDC-134477],92.99
14,CC1(C)N=C(N)N=C(N)N1OCc1cccs1 [TCMDC-131654],20.54
15,Cc1ccc2sc(N(CCCn3ccnc3)C(=O)c3ccco3)nc2c1C [TCMDC-124922],21.61
16,CN(C)c1cccc2c(S(=O)(=O)Nc3cccc(CCN4CCC(N5CCCCC5)CC4)c3)cccc12 [TCMDC-134066],76.83
17,O=C(O[C@H]1CN[C@H](C#Cc2cc3ncnc(Nc4ccc5c(ccn5S(=O)(=O)c5cccs5)c4)c3s2)C1)N1CCOCC1 [TCMDC-134691],26.92
18,COc1ccc2nccc([C@@H](O)CN3CCC(NCc4cc5cccc(OC)c5o4)CC3)c2c1 [TCMDC-140683],-7.327
19,COc1ccc(CCNc2nc(SCc3ccccc3Cl)nc3ccccc23)cc1OC [TCMDC-125569],33.86
20,CS(=O)(=O)Nc1cccc(-c2cnc3[nH]cc(-c4ccc(CCC(=O)O)cc4)c3c2)c1 [TCMDC-136222],-32.54
21,Cc1cc(OCCCN2CCC(NS(=O)(=O)c3ccc(C(F)(F)F)cc3)CC2)c2ccccc2n1 [TCMDC-136277],-32.21
22,Cc1nc(-c2ccc(-c3ccc(C(=O)Nc4ccc(C(C)C)c(OCCN(C)C)c4)cc3)c(C)c2)no1 [TCMDC-138990],-34.94
23,CCN(CC)CCN(Cc1ccc(-c2ccc(C(F)(F)F)cc2)cc1)C(=O)Cn1c(SCc2ccc(F)cc2)nc(=O)c2ccccc21 [TCMDC-140983],87.16

row,SMILES,% Inhibition [%]
1,Cc1[nH]c(C)c(-c2ccc(-c3ccc(OC(F)(F)F)cc3)nc2)c(=O)c1Cl [TCMDC-135677],60.39
2,COc1ccc2nccc([C@@H](O)CN3CCC(NC(=O)C(c4cc5ccccc5s4)N4CCN(c5ccccc5OC)CC4)CC3)c2c1 (stereo partly shown) [TCMDC-140998],-1.294
3,CN1CCC(C(=O)Nc2ccc(-c3cccc(-c4nc5ccc(F)cc5[nH]4)c3)cc2)CC1 [TCMDC-132180],28.01
4,C[C@@H](C(=O)N1CCOCC1)N1CC[C@H](NS(=O)(=O)c2ccc3ccnc(N)c3c2)C1=O [TCMDC-136755],0.9724
5,CCCNCc1c(O)ccc2c(CNCCC)c(O)ccc12 [TCMDC-137593],-47.95
6,Cc1ccc2[nH]c(-c3ccc(C(=O)NC4CCN(Cc5ccccc5)CC4)cc3)nc2c1C [TCMDC-140449],4.358
7,CC(O)C1CCCCN1C(=O)c1cccc(-c2ccc(-c3nc4ccccc4[nH]3)s2)c1 (stereo not shown) [TCMDC-132332],27.09
8,O=C(Nc1ccc([N+](=O)[O-])cc1)Nc1cc(OCC(F)(F)F)cc(OCC(F)(F)F)c1 [TCMDC-124533],87.27
9,Cc1nc2ccccc2c(=O)n1/N=C/c1ccccc1[N+](=O)[O-] [TCMDC-125512],2.657
10,COc1ccc(CNC(=O)c2cnc3c(O)cccc3c2Nc2cccc(NC(=O)c3ccc(Cl)c([N+](=O)[O-])c3)c2)cc1.O=C(O)C(F)(F)F [TCMDC-139609],35.62
11,CCCCCCNc1c2ccccc2nc2ccccc12 [TCMDC-123957],-50.01
12,Nc1nccc2ccc(-c3ccc(NC(=O)Nc4cc(C(F)(F)F)ccc4F)cc3)cc12 [TCMDC-133422],80.96
13,COc1cc(Cc2cnc(N)nc2N)cc(OC)c1OCCCCC(=O)O [TCMDC-137352],14.26
14,COc1ccc(CN(C2CC2)C(C)C(=O)c2[nH]c(C)c(C(C)=O)c2C)cc1 (stereo not shown) [TCMDC-125037],53.61
15,COc1ccc2ncc(Cl)c(CCN3CCC(NCc4ccc5c(n4)NC(=O)CS5)CC3)c2c1 [TCMDC-141807],-3.776
16,Cc1cc2c(NC(=O)NC3CCN(CCc4ccccc4Cl)CC3)cccc2cn1 [TCMDC-141800],-1.237
17,COc1ccc(CC(=O)NC(CCN2CCC3(CC2)CN(S(C)(=O)=O)c2ccccc23)c2ccc(Cl)c(Cl)c2)cc1OC (stereo not drawn) [TCMDC-141764],25.44
18,Nc1nc2ccc(S(=O)(=O)Nc3ccc(C(=O)N[C@@H](CCC(=O)O)C(=O)O)c(F)c3)cc2c(=O)[nH]1 [TCMDC-137540],7.521
19,CC(=O)Nc1ccc(OCCCCCOc2ccc(NC(C)=O)cc2Cl)c(Cl)c1 [TCMDC-137222],-37.52
20,CCOC(=O)c1cccc(NC(=O)Nc2cccc(-c3ncc(OCCCN)c4c3nc(-c3nonc3N)n4CC)c2)c1 [TCMDC-136205],109.2
21,Cc1cccc2[nH]c(-c3cccc(-c4ccc(NC(=O)CN5CCOCC5)cc4)c3)nc12 [TCMDC-136970],-20.19
22,COc1cc2nc(Nc3ccc4c(c3)OCCO4)nc(N)c2cc1OC.Cl [TCMDC-131882],-45.81
23,Clc1cccc(C23N=C(Nc4nc5ccccc5[nH]4)NC2(c2ccccc2)NC(Nc2nc4ccccc4[nH]2)=N3)c1 (stereo not shown) [TCMDC-139089],3.895

row,SMILES,% Inhibition [%]
1,COc1ccc(-c2cc3ncnc(N4CCN(CCN5CCCC5)CC4)c3s2)cc1 [TCMDC-125055],-2.838
2,COc1ccc(CNCc2ccccc2)cc1-c1ccc(OC)c(S(=O)(=O)NCCN2CCCC2)c1 [TCMDC-132250],31.04
3,CC(Cc1ccc(NC(=O)c2ccc(CC(C)NCc3ccc(Cl)c(Cl)c3)cc2)cc1)NCCc1cccc(Cl)c1 (stereo not shown) [TCMDC-139806],8.931
4,COc1cccc(CNC(=O)c2ccnc(-c3cccc(CN(C)C4CCN(C)CC4)c3)c2)c1 [TCMDC-134500],23.23
5,COc1ccc(-c2ccc(NC(=O)c3ccc(Cl)cc3)cc2)cc1CN1CCN(C)CC1 [TCMDC-132512],92.99
6,O=C(N[C@@H](Cc1ccccc1)[C@H](O)CNCCC(F)(F)F)c1cccc(CCC2CC2)c1 [TCMDC-136611],-3.968
7,CC1CCN(CC[C@H]2CCCN2S(=O)(=O)c2cccc(NC(=O)Nc3ccc(C(F)(F)F)cc3)c2)CC1 [TCMDC-141021],-52.23
8,O=C(Nc1ccc(OC2CCN(Cc3ccc(F)cc3)C2)cc1)c1ccco1 (stereo not drawn) [TCMDC-133758],44.14
9,CC(C(=O)N1CCCC1)N1CCN(C(c2ccccc2)c2ccccc2)CC1 (stereo not drawn) [TCMDC-123562],15.58
10,COc1cc(-c2nc(C(C)(C)CN)[nH]c2-c2ccncc2)ccc1Br [TCMDC-140674],-82.82
11,CN1CCN(CC(=O)Nc2cccc(-c3cccc(-c4nc5ccc(F)cc5[nH]4)c3)c2)CC1 [TCMDC-136974],72.37
12,COc1ccc(CNC2CCN(C)CC2)cc1-c1ccc(S(=O)(=O)NCc2ccccc2)c(C)c1 [TCMDC-132480],85.24
13,CCOC(=O)c1ccc(NC(=O)NNC(=O)c2ccc(CCN3CCC(c4nc(COCC(F)(F)F)c(-c5ccc(F)cc5)o4)CC3)cc2)cc1 [TCMDC-131907],11.96
14,COc1cc2nc(NCCc3ccccc3)nc(NCc3nccs3)c2cc1OC [TCMDC-135436],24.41
15,N#Cc1c(N)nc(SCC(=O)Nc2cc(C(F)(F)F)ccc2Cl)c(C#N)c1-c1cccs1 [TCMDC-123750],-5.622
16,Cn1cc(CCNc2ccnc(NCCc3coc4ccccc34)n2)c2ccccc21 [TCMDC-135121],46.44
17,Cn1nccc1C(=O)NCCNCc1cccc(-c2cccc(-c3nc4cc(C(F)(F)F)ccc4[nH]3)c2)c1.O=C(O)C(F)(F)F [TCMDC-133008],12.04
18,CC(C)C1C(O)=C(c2ccc3ccccc3c2)C(=O)N1CC1CCCCC1 (stereo not shown) [TCMDC-141719],18.57
19,Cn1nc(-c2ccc(CN[C@@H]3CCc4ccc(O)cc43)cc2)c2cnc(NCCCN3CCCC3)nc21 [TCMDC-135037],45.21
20,Cc1cc(OCCCN2CCC(NS(=O)(=O)c3ccc(Cl)c(Cl)c3)CC2)c2ccccc2n1 [TCMDC-136278],-51.1
21,COc1ccc(CCN(C)CCCCc2ccc(NC(=O)c3cccc4c(=O)c5cc(F)ccc5sc34)cc2)cc1OC [TCMDC-131961],94.02
